From PubChem BioAssay
TGFb SMAD3 inh: blocks TGF-b signaling | HepG2 CAGA-GFP TGF-b/SMAD3 reporter, GFP fluorescence, 18 h; TGF-beta stimulated, 500 pg/mL final | Potency, µM (series often up to 46.1 µM), for inactives: at the highest dose activity, negative = inhibition, most hits filed as inhibitors | actives 1.2% (n = 410,000); further: on the % scale 0 is the no-effect control and ±100 the full control effect; nearly all actives have a fitted effect of over 65% in size
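HEPG2 CAGA-GFP, 1000 cells/well; 2 h settle, 37 C; cpd via pin tool; TGF-b 500 pg/mL final; 18 h, 37 C; GFP imaging ex488/em500-530; %Activity normalised to -TGF-b and +DMSO controls; CRC fit, curve class.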
ATXN viability: reduces viability in counter-screen for ATXN expression inhibitors; AID 651635; Potency, µM (doses to about 56.7 µM), hits mostly cytotoxic; S2 cells (HEK-293 line with an ATXN2-luciferase reporter) viability, CellTiter-Fluor protease fluorescence, 24 h; actives 0.49% (n = 400,000); further: nearly all actives have a fitted effect of over 40% in size
HT1080NT lethal: kills 2HG-producing HT-1080-NT fibrosarcoma cells; HT-1080-NT fibrosarcoma viability, CellTiter-Glo ATP luminescence, 48 h; Potency, µM (doses to about 46.1 µM), inactives show top-dose activity, negative = less viability, hits mostly cytotoxic; actives 1.6% (n = 360,000); AID 686970;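 further: NT is the 2HG producing partner of a matched IDH1 knockdown line; 0% = DMSO-treated cells and -100% = media-only wells without cells; nearly all actives have a fitted effect of over 55% in size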
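Compounds were tested in concentration-response format on HT-1080-NT cells for 48 hours at 37 degrees C. Cell viability came from CellTiter-Glo luminescence; curves were classified by r2, response magnitude and activity.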
HepG2 tox: kills HepG2 cells in TGF-b inhibitor counter-screen; actives 0.76% (n = 410,000); Potency, µM (top dose mostly 46.1 µM), for inactives: top-dose activity change, negative = cytotoxicity, actives largely listed as cytotoxic; HepG2 CAGA-GFP viability, ATP luminescence, 18 h; AID 588856
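HepG2 CAGA-GFP cells (1000/well, DMEM with 1% FBS) received compound, then TGF-beta at 500 pg/mL final, and were incubated 18 hours at 37 degrees C. Viability was read by CellTiter-Glo luminescence. Media-only wells were set as complete cell-killing and DMSO as no toxicity.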
HT1080 IDH1KD tx: kills HT-1080 cells with IDH1 knockdown; HT-1080 IDH1 knockdown viability, ATP luminescence, 48 h; Potency, µM (series often up to 46.1 µM), for inactives: at the highest dose activity, negative = toxicity, hits mostly cytotoxic; actives 2% (n = 360,000); AID 686971;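 further: 0% = DMSO wells and -100% = cell-free medium wells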
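Using the IDH1-knockdown HT-1080 line run in the same batch and compound series as the NT line, viability after 48 h at 37 °C was determined by CellTiter-Glo luminescence and expressed as % activity.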
ATXN2 expr inh: inhibitors of ATXN2 expression; HEK-293 ATXN2-luciferase reporter, luminescence, 24 h; Potency, µM (series often up to 57 µM), for the others: at the top dose activity change, negative = inhibition, actives largely listed as inhibitors; actives 0.72% (n = 360,000); AID 1745845; further: on the % scale 0 is the no-effect control and ±100 the full control effect; nearly all actives have a fitted effect of over 55% in size
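ATXN2-luciferase reporter cells (luciferase flanked by upstream and downstream ATXN2 gene portions) were treated 24 h at 37 °C with compounds at up to 57 uM. SteadyGlo luminescence gave expression; GF-AFC fluorescence gave viability.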
* hit, by the source's call; i = inactive; ? = inconclusive; · = no result given; [ ] = dose if it differs, or a comment. A selection: hits, their analogues and other compounds. The true share with any hit is near 3.8%. The call rests on the fitted dose curve; in most records, active means well fitted curve in the direction sought with a large enough effect; inconclusive means small, poorly fitted or top-dose-only effect, or another doubt; inactive means no such curve, though single readings can be large; an effect the other way counts as inactive or inconclusive. Potency means the concentration at half of the fitted maximal effect.

SMILES | TGFb SMAD3 inh | ATXN viability | HT1080NT lethal | HepG2 tox | HT1080 IDH1KD tx | ATXN2 expr inh
COc1ccc(/C=C2/C(=O)OCc3cc(OC)c(OC)cc32)cc1 | 3.2% | ? | 3.26µM* | -2.6% | 2.31µM* | ?
O=c1cc(-c2ccccc2[N+](=O)[O-])oc2ccccc12 | -18.7% | i | ? | 1.6% | 11.6µM* | -25.6%
N#CCC(=O)N/N=C/c1cc(-c2ccccc2)n(-c2ccc(Cl)cc2)c1-c1ccccc1 | ? | · | ? | 10.7% | 20.6µM* | -33.7%
Cc1ccc2nc(-c3ccc(C)o3)c(Nc3ccc(Cl)cc3)n2c1 | · | · | 25.4% | · | 4.4% | ·
COc1ccc(S(=O)(=O)Nc2cccc(-c3ccc4nncn4n3)c2)cc1 | -10.6% | ? | 16.4µM* | 1.3% | 10.3µM* | -16.6%
Cc1ccc(C)c(N2CCN(C(=O)CCc3c(C)nn(-c4ccc(N5CCCC5)nn4)c3C)CC2)c1 | 12.6µM* | · | · | -36.2% | · | ·
CC(=O)c1sc(N/N=C2\CC3CCC2(C)C3(C)C)nc1C (stereo unspecified) | 6.0% | i | 23.1µM* | -23.3% | ? | -22.3%
Cc1[nH]c2ccccc2c1/C=N/NC(=O)c1cccc(S(=O)(=O)Nc2cccc(C(F)(F)F)c2)c1 | 10µM* | i | -12.9% | -11.7% | -15.5% | ·
CC(=O)N1CCN(c2ccc(O)cc2)CC1 | · | i | · | · | · | -17.0%
Oc1ccc(CN2CCc3ccccc3C2)c2cccnc12 | ? | · | 11.6µM* | -62.8% | 13µM* | ?
Cc1cc(C)c2c(=O)cc(C(=O)Nc3ccc(C)c(Cl)c3)oc2c1 | 14.3% | i | · | 10.9% | · | 6.7%
CCN(Cc1nc(-c2ccc(OC)cc2)oc1C)S(=O)(=O)c1ccc(Cl)cc1 | ? | · | · | -31.9% | · | ·
O=C(NNC(=S)Nc1ccccc1)c1cc(Br)ccc1Cl | 14.1µM* | i | -2.8% | -15.8% | -2.1% | 7.3%
COc1ccccc1Cc1c(-c2cccc(Cl)c2)nc2ccc(C)cn12 | 12.6µM* | · | ? | -45.2% | ? | 0.0%
O=C(CSc1ncccc1-c1nc2ccccc2[nH]1)NCc1ccco1 | -6.9% | i | ? | -16.8% | ? | 62.3%
O=C(Nc1ccc(F)cc1F)c1sccc1SCc1cccc(C(F)(F)F)c1 | ? | i | 9.8% | -7.5% | 1.1% | 1.5%
Cc1ccccc1C(=O)Nc1cc(S(=O)(=O)N2CCCCC2)ccc1N1CCN(C)CC1 | -22.6% | i | ? | -28.4% | -3.8% | -18.0%
O=C(NCc1nnnn1-c1ccc(F)cc1)c1ccc([N+](=O)[O-])o1 | 14.1µM* | i | ? | -180.3% | 11.6µM* | 20.7%
Cc1ccc(NC(=O)c2sc(-n3nc(C)c(Cc4ccc5c(c4)OCO5)c3C)nc2C)cc1C | 31.9% | i | · | -16.9% | · | -9.1%
Cc1ccc(NC(=O)N2CCc3c([nH]c4ccccc34)C2c2ccccc2F)c(Cl)c1 (stereo unspecified) | -13.2% | i | · | -17.8% | · | 47.5%
CCc1ccc(C(=O)c2cn(CC(=O)Nc3ccc4c(c3)OCO4)c3ccc(F)cc3c2=O)cc1 | ? | ? | · | -7.1% | · | 0.7%
CCCN(CCC)C(=S)NC(=O)c1ccc(Cl)cc1Cl | ? | i | 3.16µM* | -17.7% | 2.51µM* | -23.6%
Cn1cc(S(=O)(=O)N2CCCCCC2)cc1C(=O)N1CCN(c2cccc(Cl)c2)CC1 | ? | ? | · | -17.1% | · | 0.0%
O=C(Cn1ncc(Cl)c(Cl)c1=O)NC(=O)NC1CCCCC1 | ? | 29.9µM* | ? | -52.5% | 6.51µM* | ?
